Measured values from PubChem BioAssay (EPA / NIEHS).
The source made the active and inactive calls. Rule for the calls: active = hit-call score of the fitted dose curve at least 0.9, where 1 is the maximum; inactive = score below 0.9.

assay: ATG_NF_kB_CIS: Attagene CIS-FACTORIAL HepG2 Assay for human Nuclear Factor Kappa B (NF-kB) (AID 2282991); conditions: HepG2 Attagene cis-factorial NF-kB reporter mRNA; actives raise or lower the signal
Outline: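 Endpoint from a 52-component multiplexed HepG2 reporter panel: cis-regulated transcription units transiently transfected, 24 h dosing, reporter mRNA quantified by RT-PCR and capillary electrophoresis, scored as increase or decrease against DMSO.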

**Q.** Which outcome does the source give for Brc1ccccn1 here?
**A.** inactive

**Q.** Which outcome does the source give for O=C1OC(=O)c2ccc3c4c(ccc1c24)C(=O)OC3=O here?
**A.** inactive

**Q.** With NCC(F)(F)C(F)(F)C(F)(F)C(F)(F)C(F)(F)C(F)(F)F as the compound, how does the outcome read?
**A.** inactive

**Q.** With CC(C)(C)C(=O)C1C(=O)c2ccccc2C1=O as the compound, how does the outcome read?
**A.** inactive

**Q.** Which outcome does the source give for CC(C)OC=O here?
**A.** inactive

**Q.** For O=S(=O)(Cl)C(F)(F)C(F)(F)C(F)(F)C(F)(F)C(F)(F)C(F)(F)C(F)(F)C(F)(F)F, which outcome is on record?
**A.** inactive

**Q.** With CC1=CCC(=O)O1 as the compound, how does the outcome read?
**A.** inactive

**Q.** For CC(O)C#CC(C)O (stereo unspecified), which AC50 is on record?
**A.** 84 µM (active)

**Q.** With NC(=O)C(F)(F)C(F)(F)C(F)(F)C(F)(F)C(N)=O as the compound, how does the outcome read?
**A.** inactive

**Q.** For CC(C)OC(=O)COc1ccc(Cl)cc1Cl, which outcome is on record?
**A.** inactive

**Q.** Which outcome does the source give for CCn1c2ccccc2c2ccccc21 here?
**A.** inactive

**Q.** With OCC(F)(F)C(F)(F)C(F)(F)CO as the compound, how does the outcome read?
**A.** inactive

**Q.** For CCN(CCO)S(=O)(=O)C(F)(F)C(F)(F)C(F)(F)C(F)(F)C(F)(F)C(F)(F)C(F)(F)C(F)(F)F, which outcome is on record?
**A.** inactive

**Q.** Which outcome does the source give for NC(=O)C(F)(F)C(F)(F)C(F)(F)C(F)F here?
**A.** inactive

**Q.** For O=C=Nc1cccc2c(N=C=O)cccc12, which outcome is on record?
**A.** inactive

**Q.** Which outcome does the source give for CC1=CC2C3C=CC(C3)C2C1C (stereo unspecified) here?
**A.** inactive

**Q.** With O=C1C=CC(=O)N1c1ccccc1 as the compound, how does the outcome read?
**A.** inactive

**Q.** Which outcome does the source give for O=C=NCc1cccc(CN=C=O)c1 here?
**A.** inactive

**Q.** For O=C(O)C(F)(F)OC(F)(F)C(F)(F)OC(F)(F)C(F)(F)OC(F)(F)F, which outcome is on record?
**A.** inactive

**Q.** With NC(O)(C(F)(F)F)C(F)(F)F as the compound, how does the outcome read?
**A.** inactive

**Q.** With O=C(Cl)C(F)(F)C(F)(F)C(F)(F)C(F)(F)C(F)(F)C(F)(F)C(F)(F)F as the compound, how does the outcome read?
**A.** inactive

**Q.** For O=C(F)C1(F)C(F)(F)C(F)(F)C(F)(F)C(F)(F)C1(F)F, which outcome is on record?
**A.** inactive

**Q.** With CCN(CC)c1ccc(C=O)cc1 as the compound, how does the outcome read?
**A.** inactive

**Q.** Which outcome does the source give for CCCCOC(=O)[C@H](C)O here?
**A.** inactive

**Q.** Which outcome does the source give for COCCC(=O)OC here?
**A.** inactive

**Q.** For Cc1ccc(S(=O)(=O)C(I)I)cc1, which AC50 is on record?
**A.** 19.5 µM (active)

**Q.** For C#CC(O)CCC (stereo unspecified), which outcome is on record?
**A.** inactive

**Q.** For O=C(O)C(F)(F)C(F)(F)C(F)(F)C(=O)O, which outcome is on record?
**A.** inactive

**Q.** Which outcome does the source give for CC(C)(C)c1cc(CCC(=O)OCC(COC(=O)CCc2cc(C(C)(C)C)c(O)c(C(C)(C)C)c2)(COC(=O)CCc2cc(C(C)(C)C)c(O)c(C(C)(C)C)c2)COC(=O)CCc2cc(C(C)(C)C)c(O)c(C(C)(C)C)c2)cc(C(C)(C)C)c1O here?
**A.** inactive

**Q.** With CC(C)Nc1ccc(NC(C)C)c2c1C(=O)c1ccccc1C2=O as the compound, how does the outcome read?
**A.** inactive

**Q.** For OCCCCC(F)(F)C(F)(F)C(F)(F)C(F)(F)F, which outcome is on record?
**A.** inactive

**Q.** Which outcome does the source give for COC(F)(C(F)F)C(F)(F)F (stereo unspecified) here?
**A.** inactive

**Q.** Which outcome does the source give for N#CCCOCCC#N here?
**A.** inactive

**Q.** With O=C(c1ccccc1)c1ccc(Cl)cc1 as the compound, how does the outcome read?
**A.** inactive

**Q.** With Nc1cccnc1N as the compound, how does the outcome read?
**A.** inactive

**Q.** With N#Cc1ccccc1O as the compound, how does the outcome read?
**A.** inactive
